Where “and” joins values, the source holds several entries; their conditions need not be identical. Equal values may be shown once. Inconclusive results are not listed. Where a call stands in place of a potency, no number is given. Some structures have more than one record in an assay (separate samples or runs), and their calls can disagree. Calls of active or inactive are those of the source. The call rests on the fitted dose curve; in most records, active means well fitted cell-killing curve with a large enough effect in the repeat runs; inconclusive means weak or mixed curves, or effect the other way; inactive means no such curve, though single readings can be large or run the other way.
Potency means the concentration at half of the fitted maximal effect.

The nature of the test: qHTS assay to identify small molecule agonists of the farnesoid-X-receptor (FXR) signaling pathway - cell viability counter screen (AID 743218). Further: nearly all actives have a fitted effect of over 45% in size. The following applies: FXR-bla HEK293T viability, CellTiter-Glo luminescence, 16 h; series mostly up to 62.6 µM. An excerpt:
U.S. Tox21 Program National Center for Advancing Translational Sciences [NCATS] NIH Chemical Genomics Center [NCGC] U.S. Environmental Protection Agency [EPA] National Institutes of Environmental Health Sciences [NIEHS] National Toxicology Program [NTP] U.S. Food and Drug Administration [FDA] Tox21 Assay Overview: The farnesoid-X-receptor (FXR), a nuclear hormone receptor, is highly expressed in liver, intestine, kidney and adrenal cortex. Natural ligands of FXR are the bile acids (Cholic acid, Chenodeoxy cholic acid etc). FXR is an important regulator of diverse metabolic pathways, including the bile acid homeostasis, lipid and glucose metabolisms. FXR regulates the expression of target genes by binding either as a monomer or as a heterodimer with the retinoid X receptor (RXR). Numerous studies have reported that FXR exerts protective function during cholestasis, diabetes, liver regeneration, and cancer. To identify compounds that activate FXR signaling, GeneBLAzer FXR-UAS-bla HEK 293T cell line (Invitrogen, Carlsbad, CA) containing a beta-lactamase reporter gene under the control of a UAS response element was used to screen the Tox21 10K compound library. The cytotoxicity of the Tox21 compound library against the FXR-bla cell line was tested in parallel by measuring the cell viability using CellTiter-Glo assay in the same wells.
Tox21 Assay Protocol Summary: FXR-bla cells were dispensed at 5000 cells/5uL/well in 1536-well black wall/clear bottom plates using a Multidrop Combi (Thermo Fisher Scientific, Waltham, MA) dispenser. After the assay plates were incubated at 37 C and 5% CO2 for 5 h, 23 nL of compounds dissolved in DMSO, positive controls or DMSO only was transferred to the assay plate by a Pintool station (Kalypsys, San Diego, CA). The assay plates were incubated at 37C for 16 h. After 1 uL of LiveBLAzerTM B/G FRET substrate was added using a Bioraptr Flying Reagent Dispenser (FRD) workstation (Beckman Coulter, Indianapolis, IN), the plates were incubated at room temperature for 2 h, and fluorescence intensity was measured by an Envision plate reader (PerkinElmer, Shelton, CT). For cell viability readout that measures cytotoxicity, 4uL/well of CellTiter-Glo reagent was added into the assay plates using a Bioraptr FRD. After 30 min incubation at room temperature, the luminescence intensity in the plates was measured using a ViewLux plate reader (PerkinElmer).
On the technique in general: qHTS replaces the single test concentration by a dilution series.
`CCn1cc(C(=O)O)c(=O)c2cc(F)c(N3CCNC(C)C3)c(F)c21` (stereo not given): the Potency result is “inactive”.
As for `CC(=O)CC(C)=O`, the Potency result is “inactive”.
The value for `NC(=Nc1ccccc1)Nc1ccccc1` was “inactive”.
The value for `COC(=O)c1cccc(C(=O)OC)c1` was “inactive”; that for `CCC(C)(C)C(=O)O[C@H]1C[C@@H](C)C=C2C=C[C@H](C)[C@H](CC[C@@H]3C[C@@H](O)CC(=O)O3)[C@H]21` was “inactive”.
The figure for `CC[C@H]1CN2CCc3cc(OC)c(OC)cc3[C@@H]2C[C@@H]1C[C@H]1NCCc2cc(OC)c(OC)cc21` is 27.6 µM (active) and inactive; for `CCOC(=O)C(C)C(C)=O` (stereo not given) it is “inactive”.
With `Cc1ccc(S(=O)(=O)Oc2ccc(N=Nc3ccc(-c4ccc(N=Nc5c(O)ccc6cc(S(=O)(=O)O)cc(S(=O)(=O)O)c56)c(C)c4)cc3C)cc2)cc1`, the Potency result was “inactive”.
The value for `CCN(CC)C(=S)SSC(=S)N(CC)CC` was 91.5 nM (active); that for `CC(C)(c1ccccc1)c1ccc(Nc2ccc(C(C)(C)c3ccccc3)cc2)cc1` was “inactive”; that for `CC(=O)N[C@@H](CS)C(=O)O` was “inactive”.
The figure for `Nc1ccc(O)cc1` is 25.5 µM (active) and inactive; for `CCCC(=O)c1ccccc1` it is “inactive”; for `Cc1cccc([N+](=O)[O-])c1C(=O)O` it is “inactive”.
With `NNCCc1ccccc1`, the Potency result was “inactive”.
The value for `O=C1OC2(c3ccc(O)cc3Oc3cc(O)ccc32)c2ccccc21` was “inactive”.
The entry for `Nc1cc(S(=O)(=O)O)cc2cc(S(=O)(=O)O)cc(O)c12` is “inactive”; for `c1cnc2cc3c(cc2n1)C1CNCC3C1` it is “inactive”.
The entry for `CN(C)c1ccc2nc3ccc(=[N+](C)C)cc-3sc2c1` is “inactive”.
Take `O=C(O)CP(=O)(O)O`: the Potency result was “inactive”.
On to `CCc1cc(C(C)(C)C)c(O)c(C(C)(C)C)c1`, for which the Potency result was “inactive”.
The figure for `Cc1cc(OCCOCC[N+](C)(C)Cc2ccccc2)ccc1C(C)(C)CC(C)(C)C` is 17.3 µM (active) and 18.8 µM (active).
The entry for `O=C(O[C@@H]1Cc2c(O)cc(O)cc2O[C@@H]1c1cc(O)c(O)c(O)c1)c1cc(O)c(O)c(O)c1` is “inactive”.
Turning to `CC(=O)OCCOCCOCCOC(C)=O`, the Potency result is “inactive”.
The value for `COc1ccc(Cc2cnc(N)nc2N)cc1OC` was “inactive”; that for `CC[C@@H](N)CO` was “inactive”; that for `C[N+]1([O-])CCOCC1` was “inactive”.
With `CC(COc1ccccc1)N(CCCl)Cc1ccccc1` (stereo not given), the Potency is 49 µM (active) and inactive.
For the compound `CC(C)(C)NCC(O)COc1ccccc1OCC1CCCO1` (stereo not given), the Potency entry is “inactive”.
Consider `Cc1ccnc2c1NC(=O)c1cccnc1N2C1CC1`, for which the Potency result is “inactive”.
As to `CCN(CC)CCOc1ccc(/C(=C(\Cl)c2ccccc2)c2ccccc2)cc1`, the Potency is 35.4 µM (active) and 26.6 µM (active).
For the compound `CCCCN(CCO)CCCC`, the Potency result was “inactive”.
The entry for `O=C1NCC2(CCN(CCc3ccccc3)CC2)O1` is “inactive”.
Take `Cc1cccc(O)c1C`: the Potency result was “inactive”.
The value for `CCC[C@H](N[C@@H](C)C(=O)N1[C@H](C(=O)O)C[C@@H]2CCCC[C@@H]21)C(=O)OCC` was “inactive”; that for `Cc1cccc2n[nH]nc12` was “inactive”; that for `CCC(C)(Oc1ccc(C2(c3ccc(OC(C)(CC)C(=O)O)cc3)CCCCC2)cc1)C(=O)O` (stereo not given) was “inactive”.
The figure for `Oc1ccc(Cl)cc1Cc1cc(Cl)ccc1O` is 49000 nM (active); for `Cc1occc(=O)c1OC(=O)C(C)C` it is “inactive”; for `Cc1cc(C2(c3cc(C)c(O)cc3C)OS(=O)(=O)c3ccccc32)c(C)cc1O` it is “inactive”.

Values taken from PubChem BioAssay (Tox21).
